Screening data: PubChem BioAssay, National Center for Advancing Translational Sciences (NCATS)
A selection: hits, their analogues and other compounds. The true share with any hit is near 15%.
ELG1 repair inh = ELG1-dependent DNA repair inhibition; HEK293T ELG1-luciferase reporter, luminescence, 16 h; DNA damage induced by 5-fluorouridine; Potency, µM (highest dose often 46.1 µM), actives largely listed as inhibitors; actives 2.3% (n = 330,000); AID 504467; note: nearly all actives have a fitted effect of over 55% in size
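Luminescence from the luciferase reporter, measured 30 min after ONE-Glo reagent at room temperature, was the read-out. Beforehand, 2,000 cells per well were exposed for 16 hr at 37 °C to 5-fluorouridine together with compound or vehicle.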
DT40 TDP1 no CPT = qHTS for Inhibitors of human tyrosyl-DNA phosphodiesterase 1 (TDP1): qHTS in cells in absence of CPT; DT40 Tdp1-/- hTDP1 cells, no CPT, ATP luminescence, 48 h; Potency, µM (doses to about 46.2 µM), actives largely listed as inhibitors; actives 15% (n = 420,000); AID 686978, 2013; note: nearly all actives have a fitted effect of over 55% in size
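A cellular qHTS used chicken DT40 cells lacking endogenous Tdp1 but carrying stably transfected human TDP1. Compounds were applied without camptothecin, and cell growth kinetics were judged by ATP-dependent luminescence after ≥48 hr.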
RORgamma inh = ROR gamma (mouse) transcription inhibition; P51450; Drosophila S2 Gal4-RORgamma UAS-luciferase reporter, 20 h; Potency, µM (titrated, usually from 53.6 µM), usual class: inhibitors; actives 5.4% (n = 310,000); AID 2551; note: nearly all actives have a fitted effect of over 60% in size
Target sequence (P51450 whole entry, looked up, the tested form may be a part): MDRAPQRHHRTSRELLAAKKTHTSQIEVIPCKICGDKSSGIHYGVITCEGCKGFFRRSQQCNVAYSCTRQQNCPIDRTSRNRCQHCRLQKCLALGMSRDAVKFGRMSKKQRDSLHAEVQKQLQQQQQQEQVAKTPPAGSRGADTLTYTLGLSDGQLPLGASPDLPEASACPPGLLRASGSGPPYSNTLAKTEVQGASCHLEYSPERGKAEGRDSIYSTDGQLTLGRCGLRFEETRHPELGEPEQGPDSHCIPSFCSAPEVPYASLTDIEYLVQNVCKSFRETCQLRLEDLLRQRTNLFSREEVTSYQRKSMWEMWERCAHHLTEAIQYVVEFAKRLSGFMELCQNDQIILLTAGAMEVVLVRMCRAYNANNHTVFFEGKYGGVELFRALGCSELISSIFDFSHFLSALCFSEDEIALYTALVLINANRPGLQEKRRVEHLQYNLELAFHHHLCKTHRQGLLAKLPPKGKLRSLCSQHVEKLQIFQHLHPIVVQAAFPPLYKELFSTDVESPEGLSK
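Using a luciferase readout, inhibitors were identified by reduced reporter activity in Drosophila cells coexpressing a copper-inducible Gal4–ROR gamma fusion and UAS-driven Photinus luciferase, incubated 20 hr after 700 uM copper sulfate.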
TDP1 cell CPT = DT40-hTDP1 cell growth loss with CPT; chicken DT40 Tdp1-/-;hTDP1 cells + 20 nM CPT, ATP luminescence, 48 h; Potency, µM (top dose mostly 46.2 µM), usual class: inhibitors; actives 12% (n = 420,000); AID 686979; note: nearly all actives have a fitted effect of over 55% in size
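Chicken DT40 Tdp1-/- cells stably complemented with human TDP1 were seeded at 400 cells/well in medium containing 20 nM camptothecin, exposed to pin-transferred compounds, and grown at 37 °C for at least 48 hr. Viability was read as ATP luminescence.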
12-LOX inh = blocks human arachidonate 12S-lipoxygenase; P18054; actives 1.1% (n = 580,000); Potency, µM (highest dose often 108 µM), usual class: inhibitors; purified 12hLO, xylenol orange hydroperoxide absorbance; AID 1671190
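Purified human 12hLO at 150 nM in 25 mM Hepes, 0.01% Triton X-100, pH 7.0, preincubated 15 min at room temperature with compound. Reaction started with 40 uM arachidonic acid, 30 min at room temperature. Hydroperoxide measured by Fe-xylenol orange, 573/405 nm absorbance ratio.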
VP16 counter = inhibits Gal4-VP16 luciferase reporter, ROR gamma counter-screen; Drosophila S2 Gal4-VP16 UAS-luciferase, luminescence, 20 h; Potency, µM (series often up to 53.6 µM), actives largely listed as inhibitors; actives 3.5% (n = 310,000);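 note: Gal4-VP16 expression switched on by copper sulfate through the metallothionein promoter; nearly all actives have a fitted effect of over 50% in size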
Numbers stand for hits; 0 = inactive; ? = inconclusive; - = no result given; ! = not confirmed by another sample; [ ] = another dose, or the depositor's remark. Calls come from the whole dose curve; as a rule, active = well fitted curve in the direction sought with a large enough effect; inconclusive = small, poorly fitted or top-dose-only effect, or another doubt; inactive = no such curve, though single readings can be large; an effect the other way counts as inactive or inconclusive.

SMILES	ELG1 repair inh	DT40 TDP1 no CPT	RORgamma inh	TDP1 cell CPT	12-LOX inh	VP16 counter
CC(=O)c1ccc(NC(=O)C[n+]2ccc(N(C)C)cc2)cc1	0	0	0	0	0	0
Cc1ccc(SC(C)C(=O)NC(C(C)C)C(C)C)cc1 (configuration not stated)	-	-	-	-	0	-
C=CCN(CC=C)S(=O)(=O)c1ccc(C(=O)Nc2nnc(COC)o2)cc1	?	16.4µM	2µM	?	0	7.08µM
COc1cccc(NC(=O)C(=O)c2cn(CC(=O)N3CCCC3)c3ccccc23)c1	0	?	0	?	0	0
COc1ccc(-n2c(SCC(=O)NC3CCCCC3)nc3c([nH]c4ccccc43)c2=O)cc1	-	20.6µM	-	?	0	-
CC(C)(C)n1nnnc1C(c1ccc(F)cc1)N(Cc1ccc(F)cc1)Cc1ccco1 (configuration not stated)	0	?	11.2µM	?	0	0[0.365 µM]
Cc1ccc(NS(=O)(=O)c2cc([N+](=O)[O-])ccc2NNC(=S)Nc2cccc(Cl)c2)c(C)c1	0	?	?	?	-	?
COC(=O)c1ccc(CNC(=O)c2cc(OC)cc(OC)c2)cc1	-	-	-	-	0	-
COc1cccc(N(CC(=O)Nc2ccc3c(c2)OCO3)S(=O)(=O)c2ccccc2)c1	0	?	?	?	0	0
Cc1nn(C)c(C)c1S(=O)(=O)N1CCCC(C(=O)N2CCN(c3ccccc3)CC2)C1 (configuration not stated)	0	23µM	?	16µM	0	0
COc1ccc(N(C(=O)c2ccc(S(=O)(=O)N3CCCCC3)cc2)C2C=CS(=O)(=O)C2)cc1 (configuration not stated)	-	-	-	-	0	-
CN(CC(=O)Nc1ccccc1Cl)CC(=O)N1CCC(Cc2ccccc2)CC1	-	-	-	-	0	-
COc1ccc2c(Cl)c(C(=O)N/N=C/c3c(C)[nH]c4ccccc34)sc2c1	23.1µM	?	0	?	0	0
CCOc1cc2c(cc1NC(=O)c1ccc(SC)cc1OC)OC(C)C2 (configuration not stated)	-	-	-	-	0	-
COc1ccc(/C=C/C(=O)Nc2ccccc2C(=O)NCC(c2ccc(OC)cc2)N(C)C)cc1 (configuration not stated)	?	23µM	0	18µM	0	0
Cc1ccccc1OCC(=O)Nc1ccc2nc(SCC(=O)N3CCCC3)sc2c1	-	15µM	-	16µM	0	-
C/C=N/NC(=O)c1cc(Br)ccc1O	0	0	11µM	0	0	?
Cc1cccc(NC2=C(Cl)C(=O)OC2OC(=O)c2ccco2)c1 (configuration not stated)	0	20.6µM	11.2µM	20.6µM	0	?
CCCOC1(NC(=O)c2ccccc2)C(C)=CC(=O)C=C1C	0	?	0	23.1µM	0	0
COC(=O)[C@]1(Cc2ccccc2)N[C@H](CN(C)C(=O)Nc2ccc(OC)cc2)[C@@H]2C(=O)N(Cc3ccccc3)C(=O)[C@@H]21	0	8.2µM	-	18µM	?	-
COc1ccc2[nH]c(=O)c(CN(Cc3ccco3)Cc3nnnn3Cc3ccccc3)cc2c1	0	16.4µM	0	20.6µM	0	0
CC1=CC(=O)c2ccccc2C1=O	0	4.61µM	11.2µM!	8.2µM	?	7.94µM
COc1ccc(Cl)cc1S(=O)(=O)N1CCC(C(=O)NCCC2=CCCCC2)CC1	0	?	0	23.1µM	0	0
O=C(Cc1cccs1)NC1CCCC(C(F)(F)F)C1 (configuration not stated)	-	-	-	-	0	-
CCCCN=C(Nc1ccc(Cl)cc1)c1cccnc1	0	0	0	0	0	0
SMILES	ELG1 repair inh	DT40 TDP1 no CPT	RORgamma inh	TDP1 cell CPT	12-LOX inh	VP16 counter
O=C(NCC1CCN(Cc2cccc(F)c2)CC1)C1CCN(c2cn[nH]c(=O)c2)C1 (configuration not stated)	-	-	-	-	0	-
Cc1ccc2nc(-c3cccc(N)c3)[nH]c2c1	?	?	7.9µM	15µM	0	8.9µM
CCN1c2cc(C(=O)Nc3ccc(OC)c(Cl)c3)ccc2C(=O)N2CCCCC21 (configuration not stated)	-	-	-	-	0	-
COc1ccc(-c2nn(-c3ccccc3)cc2N)cc1	?	0	0	0	0	0
COc1ccc(C)cc1NC(=O)C(=O)c1cn(CC(=O)N2CCCC2)c2ccccc12	?	18µM	0	?	0	0
O=C(Nc1ccc(CN2CCCCC2)cc1)c1sc2ccccc2c1Cl	?	16µM	0	13µM	0	0
Cc1cccc(C2CCCN2S(=O)(=O)c2ccc(C(C)(C)C)cc2)c1 (configuration not stated)	-	-	-	-	0	-
CC(C)Oc1cccc(-c2nnc(CCC(=O)N3CCC(Cc4ccccc4)CC3)c(=O)[nH]2)c1	-	-	-	-	0	-
COc1ccccc1Cc1c(C2CCCCC2)nc2ccc(Br)cn12	-	6.51µM	-	8.2µM	?	-
COc1cc(-c2nc(-c3ccc4c(c3)-c3ccccc3S4(=O)=O)c(-c3ccccc3)[nH]2)cc(OC)c1OC	2.6µM	7.3µM	0	18µM	?	?
CC1=C(C(=O)Nc2ccccc2)C(c2ccc(C)cc2)N=C(Nc2nc3ccccc3o2)N1 (configuration not stated)	?	?	?	18µM	?	11µM
Cc1ccsc1C(=O)N1CCC2(CC1)CC(N(Cc1ccccc1)C1CC1)CCO2 (configuration not stated)	-	-	-	-	0	-
Cc1ccc(C(=O)N/C(=C/c2ccccc2)C(=O)NCCC(=O)O)cc1	-	-	-	-	0	-
COc1cccc(CNC(=O)c2ccc(S(=O)(=O)N3CCc4ccccc4C3)cc2)c1	-	-	-	-	0	-
COc1cccc(C2=CC(=O)CCC2)c1OC	-	0	-	0	?	-
CCOC(=O)N1CCN(C(c2ccnc3ccccc23)c2nnnn2-c2ccc3c(c2)OCCO3)CC1 (configuration not stated)	-	16µM	-	?	0	-
O=C(c1cc(-c2ccccc2)on1)N(Cc1ccccc1)Cc1ccco1	-	-	-	-	0	-
O=C(c1nnn2c1COC(c1ccc(Cl)cc1)C2)N1CCSCC1 (configuration not stated)	-	-	-	-	0	-
CN(C)C(=O)c1nc(-c2ccc(F)cc2)c2cnccn12	-	-	-	-	0	-
COc1ccc(-c2c(C)oc3cc(OC(=O)c4ccccc4)ccc3c2=O)cc1OC	-	-	-	-	0	-
O=C(NCC1CCN(Cc2ccccc2Cl)CC1)c1cc2ccc3cccnc3c2[nH]1	-	16µM	-	?	0	-
Cc1cc(C)c2nc(NC(=O)[C@@H](NC(=O)c3cccc(S(=O)(=O)N4CCOCC4)c3)C(C)C)sc2c1	0	?	0	16.4µM	0	0
CCOC(=O)c1c(N)sc(C(=O)Nc2ccc3c(c2)OCO3)c1C	?	?	?	0	0	5.6µM
CC(C)S(=O)(=O)c1csc(C(=O)Nc2ccc(F)cc2)c1N	?	?	?	21µM	0	0
O=C(Nc1ccon1)c1sc2cccc(Cl)c2c1Cl	-	-	-	-	0	-
O=C(CSc1nnc2ccccn12)c1ccc2c(c1)OCCO2	?	0	13µM	0	?	?
CCn1c(SCc2ccccc2)nnc1-c1cccs1	0	6.51µM	?	18.4µM	0	0
CCCCCCSc1ccc([C@H]2N[C@@](C)(C(=O)OC)[C@H]3C(=O)N(C)C(=O)[C@@H]23)cc1	?	0	-	21µM	?	-
O=C(CSc1nnc(-c2ccncc2)n1-c1ccccc1)Nc1ccc(F)cc1	-	0	-	0	0	-
